Drawing on PubChem BioAssay (NCI), this text covers growth for 15 compounds.

This is part of a sample that, as a whole, favours compounds with a hit. Of some 83,000 tested, about 20% had one in any assay.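 Step 1: grow cells in 96-well plates. Step 2: add test compound at a single concentration. Step 3: incubate 48 h. Step 4: record percent growth.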 Values without a mark were called inactive. Active and inactive are the calls of the source. How the source made its calls: active means growth percent below 10; inactive means the rest.

The experiment concerns SNB-75 CNS. In words: NCI-60 one-dose screen, 48 h (100 = growth as untreated, 0 = no growth, -100 = all killed). To be noted: 10 µM unless noted.
Take `COc1ccccc1-c1nc2ccc3[nH]ncc3c2c2c1CCCC2`: the growth is 38.3%.
For the compound `O=c1ccc2nc(-c3ccccc3)nn(-c3ccccn3)c-2c1`, the growth was 106%.
Take `Nc1ncc(-c2ccc3ncnc(N4CCc5cc(F)c(Cl)cc54)c3c2)cc1C=O`: the growth is -38.3% (active).
The value for `C#Cc1ccc(NC(=O)Cc2ccc(/C=C/C(=O)c3nccn3C)cc2)cc1` was 12.7%.
The value for `CCCCN(CCC#N)C(N)=O` was 105%.
As for `COc1ccc(-c2cn(Cc3ccc4c(Br)cc(Br)c(O)c4n3)nn2)cc1`, the figure is 71.6%; as for `CCc1ccc(Cc2cnc(NC(=O)c3cc(C)oc3C)s2)cc1`, -4.36% (active); as for `COc1cc(/C=C/c2cc(/C=C/c3ccc(O)c(OC)c3)n(C(=O)Nc3ccc(C)cc3C)n2)ccc1O`, -30.5% (active).
For the compound `Clc1nc(N2CCC[N+]3(CC2)CC[N+]2(CCCNCC2)CC3)nc(N2CCC[N+]3(CC2)CC[N+]2(CCCNCC2)CC3)n1` (stereo not given), the growth was 123%.
The value for `O=S(=O)(Nc1ccc(Br)cc1)c1ccc(-c2cnc(C3CC3)o2)cc1` was -6.53% (active); that for `O=C1N/C(=N/N=C(c2ccccc2)c2ccccc2)S/C1=C\c1ccc(Br)cc1` was 101%.
`COc1cc(OCc2cccc(-c3ccc4c(c3)OCCO4)c2C)cc(OC)c1C=O`: the growth was 81.2%.
As for `COC(=O)c1c(C)nc(C)c2c1C(=O)C(Br)=C(NCCCCO)C2=O`, the figure is 97.7%; as for `COc1ccc(CNc2c3ccccc3nc3ccccc23)cc1OC`, 24.8%; as for `COc1cc(/C=C/C(=O)c2ccc(-n3cc(CN4CCN(c5cc6c(cc5F)c(=O)c(C(=O)O)cn6C5CC5)CC4)nn3)cc2)cc(OC)c1OC`, 85.7%.
